Screening data (PubChem BioAssay)
BAZ2B block – inhibitors of human BAZ2B bromodomain | AID 504333 | Q9UIF8 | 360,000 compounds, 4.4% hits | AlphaScreen BAZ2B-H3K14Ac peptide displacement | Potency, µM (highest dose often 114 µM), for inactives: top-dose activity change, negative = inhibition, most hits filed as inhibitors; further: potency means the concentration at half of the fitted maximal effect; on the % scale 0 is the no-effect control and ±100 the full control effect; nearly all actives have a fitted effect of over 60% in size
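AlphaScreen displacement of biotin-H3(5-23)K14Ac peptide (50 nM final) from BAZ2B (50 nM final) in PBS pH 7.4, 0.01% Tween-20; complex preformed 30 min RT, then compounds (top 110 uM) 30 min RT, beads 20 min dark.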
PI5P4K alpha inh – PI5P4K alpha (human) kinase inhibition; P48426; PI5P4Kalpha enzyme, ADP-Glo luminescence, 60 min; stronger effect = lower value; max response, %; 330,000 compounds, 1.2% hits; active means max response of -50% or lower; inconclusive means between -30% and -50%; inactive means -30% or higher; further: value at the top dose of about 77 µM; on the % scale 0 is the no-effect control and ±100 the full control effect
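Luminescence from ADP-Glo served as readout of PI5P4Kalpha activity in a qHTS format. Reaction: enzyme, substrate, compound, ATP at 5 microM final, 60 min at RT.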
HP1b chromo inh – blocks HP1-beta chromodomain binding to methylated histone tails; AID 540317; Potency, µM (doses to about 114 µM), inactives show at the top dose activity change, negative = inhibition, hits mostly inhibitors; 390,000 compounds, 0.56% hits; AlphaScreen HP1-beta / biotin-H3K9me3 peptide binding; further: potency means the concentration at half of the fitted maximal effect; nearly all actives have a fitted effect of over 70% in size
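HP1-beta protein (50 nM final) preincubated 30 min at room temperature with biotinylated H3(1-18)K9me3 peptide (50 nM) in PBS pH 7.4, 0.01% Tween-20, then compound added for 30 min. AlphaScreen streptavidin donor/nickel chelate acceptor beads (10 ug/mL final), 30 min dark, luminescence read.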
JMJD2A Tudor inh – JMJD2A Tudor domain (human) inhibition. 390,000 compounds, 4.4% hits. O75164. Potency, µM (highest dose often 114 µM), inactives show at the top dose activity change, negative = inhibition, usual class: inhibitors. AID 504339. AlphaScreen JMJD2A-Tudor / H3K4me3 peptide binding; further: potency means the concentration at half of the fitted maximal effect; on the % scale 0 is the no-effect control and ±100 the full control effect; nearly all actives have a fitted effect of over 50% in size
PLK1 PBD inh – PLK1 (human) polo-box domain binding inhibition; 360,000 compounds, 2.8% hits; Potency, µM, inactives show max response, negative = inhibition, actives largely listed as inhibitors; Plk1 PBD binding of FITC phosphopeptide, fluorescence polarization; P53350; AID 720504; further: potency means the concentration at half of the fitted maximal effect; series mostly up to about 57 µM; on the % scale 0 is the no-effect control and ±100 the full control effect; nearly all actives have a fitted effect of over 65% in size
G9a inh – blocks human histone lysine methyltransferase G9a; Q96KQ7; G9a H3K9 monomethylation, AlphaScreen, 2 h; Potency, µM (top dose mostly 102 µM), without a hit: at the top dose activity, negative = inhibition, usual class: inhibitors; 350,000 compounds, 8.8% hits; further: potency means the concentration at half of the fitted maximal effect; on the % scale 0 is the no-effect control and ±100 the full control effect; nearly all actives have a fitted effect of over 75% in size
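AlphaScreen read-out: biotin-H3K9 peptide (500 nM) methylation by 20 nM enzyme with 20 uM SAM, 2 h at room temperature after 15 min compound preincubation; anti-monomethyl H3K9 antibody plus donor/acceptor beads, 10 min dark.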
Starred values were filed as active, the others as inactive; ? = inconclusive; nt = no result given; [ ] = remark or other dose. Shown are actives, neighbours in structure and some others; about 12% of the full set was active somewhere. Unless noted, the call rests on the fitted dose curve; in most records, active means well fitted curve in the direction sought with a large enough effect; inconclusive means small, poorly fitted or top-dose-only effect, or another doubt; inactive means no such curve, though single readings can be large; an effect the other way counts as inactive or inconclusive.

SMILES	BAZ2B block	PI5P4K alpha inh	HP1b chromo inh	JMJD2A Tudor inh	PLK1 PBD inh	G9a inh
CCOC(=O)c1cnc(SC2CC(=O)N(c3ccc(OC)c(OC)c3)C2=O)nc1N (centres undefined)	12.6%	nt	19.4%	-6.7%	-13.3%	20µM*
CCCOc1ccc(Cl)cc1CN1CCOCC1	1.5%	-6.6	32.8%	?	1.5%	-17.2%[59 µM]
COc1ccccc1-n1ncc2c(=O)[nH]c(SCC(=O)Nc3ccc(Cl)cc3)nc21	-7.3%	nt	-4.8%	-25.3%	nt	1.0%[59 µM]
Cc1ccc(S(=O)(=O)NCC(=O)OCC(=O)c2ccc(Br)s2)cc1	3.3%	-51.5*	20.3%	-21.8%	-3.7%	-50.8%[59 µM]
Cc1cccc(C(=O)NC2CCN(C(=O)Nc3ccc(F)cc3)CC2)c1	-2.1%	1.0	-4.9%	-1.4%	-10.6%	79.4µM*
CCOc1cc(C2C(C#N)=C(N)OC(C)=C2C(C)=O)cc(Br)c1O (centres undefined)	?	nt	-16.9%	89.1µM*	23.8µM*	?
Cc1ccc(-n2[nH]c(=O)c(-c3ccccn3)c2C)cc1	44.7µM*	-1.2	6.2%	-30.8%	-10.0%	-1.2%
O=S(=O)(c1cccc(F)c1)N1CCN(S(=O)(=O)c2ccc3c(c2)OCCO3)CC1	nt	nt	nt	-19.2%	nt	nt
C=CCCC1CN(CCCC)S(=O)(=O)c2c(F)cccc2O1 (centres undefined)	nt	?	31.6%	-31.7%	21.2µM*	nt
CCN(CC)CCNc1ccc(C)c2sc3ccc(O)cc3c(=O)c12	nt	1.6	?	22.4µM*	8.0%	nt
Cc1ccc(S(=O)(=O)NCCc2sc3nc(-c4ccccc4)nn3c2C)cc1C	0.3%	nt	23.3%	-2.3%	nt	12.1%[59 µM]
CCOC(=O)CSc1cccc2cccnc12	-6.6%	-7.1	18.5%	-8.6%	13.4µM*	-0.2%[59 µM]
CCn1c(C(=O)N2CCC(C(=O)NCc3ccc4c(c3)OCO4)CC2)cc2sccc21	-35.6%	-13.2	12.6%	?	-2.6%	44.7µM*
CCC/C(=N\NC(=O)c1ccc(OC)c(OC)c1)c1ccccc1	nt	4.0	44.8%	7.5%	3.7%	79.4µM*
O=C(OCc1ccccc1)c1cccnc1Cl	17.7%	-3.2	37.3%	24.7%	0.2%	37.1%
Cc1cc(N2CCN(c3ccc([N+](=O)[O-])c4cccnc34)CC2)c2ccccc2n1	3.6%	-3.2	16.4%	-7.3%	11.5%	-14.3%[59 µM]
CO/N=C/NC(=O)c1ccc([N+](=O)[O-])c(CS(=O)(=O)c2ccc(Cl)cc2)c1	6.2%	-50.4*	-10.8%	?	2.99µM*	18.8%[59 µM]
N#Cc1ccccc1Cn1c(=O)n(-c2ccccc2)c(=O)c2c3c(sc21)CCC3	-2.2%	nt	23.7%	-4.1%	nt	-2.1%[59 µM]
CN1CCN([C@H]2CS(=O)(=O)N[C@@H]2COCc2ccccc2)CC1	nt	-1.4	nt	nt	-7.4%	nt
CCc1ccccc1N(CC(=O)N/N=C/c1ccc(OC(=O)OC)c(OC)c1)S(C)(=O)=O	-4.5%	-3.2	52.9%	-7.5%[11.4 µM]	23.8µM*	-7.7%[59 µM]
O=C(NC(=S)NCC1CCCO1)c1ccc(Br)o1 (centres undefined)	-11.6%	-5.9	50.5%	-7.7%	-5.7%	?
O=C(CSc1nnc(-c2cc3ccccc3cc2O)n1Cc1ccco1)c1ccc(F)cc1	-20.6%	nt	?	?	-7.5%	?
O=C(O)c1ccc(Cl)c(S(=O)(=O)Nc2ccc(OCc3ccccc3)cc2)c1	-13.4%	1.7	10.6%	-13.8%	-4.1%	39.8µM*
O=Cc1ccc(-n2cc(C=O)c3ccccc32)cc1	-4.2%	-18.2	16.6%	-1.7%	-12.6%	-4.0%
O=C(NC(=S)Nc1ccc(NC(=O)c2ccco2)cc1)c1ccccc1	-0.4%	6.1	-9.5%	35.5µM*	-16.9%	?
COc1ccc(NC(=S)N(CCCN2CCCC2)Cc2cccn2Cc2ccc(Cl)cc2)cc1Cl	28.2µM*	1.3	-9.0%	?	-3.9%	28.2µM*
